Drawing on PubChem BioAssay (NCATS), this text covers outcome, activity change, negative = cytotoxicity and Potency for 39 compounds.

Where “and” joins values, the source holds several entries; their conditions need not be identical. Equal entries are not always repeated. Results filed as inconclusive are left out. Where a call stands in place of a potency, no number is given. Calls of active or inactive are those of the source. Unless noted, calls follow the shape of the dose curve; as a rule, active = well fitted curve in the direction sought with a large enough effect; inconclusive = small, poorly fitted or top-dose-only effect, or another doubt; inactive = no such curve, though single readings can be large; an effect the other way counts as inactive or inconclusive.

For the first experiment, the target named is Mitogen-activated protein kinase 10 (Mus musculus) (UniProt Q61831). Briefly: JNK3 AlphaScreen Assay (AID 530; active = well fitted curve in either direction with a large enough effect, not every such curve was filed as active;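 also: kinase came from lysate of stimulated human HepG2 cells; signal reports phosphorylation of biotinylated GST-cJun 1-79 at Ser73 with 10 µM ATP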). The note with it: JNK3 lysate, c-Jun phosphorylation; series mostly up to 57.1 µM. In outline:
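Kinase buffer: 20 mM Tris-HCl pH 7.6, 10 mM MgCl2, 1 mM DTT, 0.1 mM Na3VO4, 0.01% Tween-20; ATP 10 uM. Substrate biotin-GST-cJun(1-79), enzyme from activated HepG2 lysates. Detection by Ser73 phospho-antibody AlphaScreen.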
On the technique in general: In Alpha technology, singlet oxygen from a donor bead excites a nearby acceptor bead.
Turning to `N#Cc1ccc(CN2CC[C@@]3(CCCN(C(=O)Oc4ccccc4)C3)C2)cc1`, the result was inactive.
Consider `O=C(Oc1ccccc1)N1CCC2(CCN(Cc3ccccc3)CC2)CC1`, for which the outcome was inactive.
As to `C[N+]1([O-])[C@@H]2CC(OC(=O)[C@@H](CO)c3ccccc3)C[C@@H]1[C@H]1O[C@H]12` (stereo partly specified), the compound was classed as inactive.
The same measure, in the same setting: then `CN1CCC2(CC1)CCN(C(=O)Oc1ccccc1)CC2`, with “inactive”.
In the case of `O=C(Nc1cccc(F)c1)N1CC2(CCN(C(=O)Oc3ccccc3)CC2)C1`, the outcome was inactive.
With `CCNc1nc(Cl)nc(NC(C)C)n1`, the outcome was inactive.
Consider `ClC1=C(Cl)C2(Cl)C3C4CC(C5OC45)C3C1(Cl)C2(Cl)Cl` (stereo unspecified), for which the compound was classed as inactive.
On to `CN1CC[C@@]2(CCCN(C(=O)c3ccco3)C2)C1`, for which the compound was called inactive.
For the compound `CCOCN(C(=O)CCl)c1c(C)cccc1CC`, the call was inactive.
On the same count and under the same terms, then `c1cnc(N2CC[C@@]3(CCCNC3)C2)nc1`, with “inactive”; and `ClC1=C(Cl)C2(Cl)C3C4C=CC(C4)C3C1(Cl)C2(Cl)Cl` (stereo unspecified), with “inactive”; and `COc1ccccc1CN1CC[C@@]2(CCCN(C(=O)Oc3ccccc3)C2)C1`, with “inactive”.
With `O=C(Nc1cccc(F)c1)N1CC[C@@]2(CCCN(C(=O)Oc3ccccc3)C2)C1`, the outcome was inactive.
`Cc1ccccc1-c1cncnc1NCCc1cnc[nH]1`: the compound was classed as inactive.
On to `O=C(Nc1ccccc1)N1CC[C@@]2(CCCNC2)C1`, for which the result was inactive.
The same measure, in the same setting: then `CN1CCCC2(CCN(C(=O)c3ccncc3)CC2)C1`, with “inactive”; and `CC(C)CN1CCC2(CC1)CCN(C(=O)Oc1ccccc1)CC2`, with “inactive”.
Same read-out and setting: the entry for `O=C(O)COc1ccc(Cl)cc1Cl` is “inactive”.
Turning to `CC(C)CN1CC2(CCN(C(=O)c3ccncc3)CC2)C1`, the call was inactive.
Regarding `COC(=O)NC(=S)Nc1ccccc1NC(=S)NC(=O)OC`, the call was inactive.
`C/C=C/c1ccc2c(c1)OCO2`: the compound was classed as inactive.
`N#Cc1ccc(CN2CCC3(CC2)CCN(C(=O)Oc2ccccc2)CC3)cc1`: the compound was classed as inactive.
For `COP(=S)(OC)Oc1ccc([N+](=O)[O-])cc1`, the outcome was inactive.
Still for that read-out and setting: the entry for `O=C(Nc1cccc(F)c1)N1CCC2(CC1)CCN(C(=O)Oc1ccccc1)CC2` is “inactive”; for `N#Cc1ccc(CN2CCCC3(CCN(C(=O)Oc4ccccc4)CC3)C2)cc1` it is “inactive”.
`CS(=O)(=O)N1CCC2(CC1)CN(Cc1ccncc1)C2`: the compound was called inactive.
With `O=C(c1ccncc1)N1CCC2(CC1)CN(Cc1ccccc1)C2`, the outcome was inactive.
`O=S1OCC2C(CO1)C1(Cl)C(Cl)=C(Cl)C2(Cl)C1(Cl)Cl` (stereo unspecified): the call was inactive.
With `C=CCc1ccc(OC)cc1`, the outcome was inactive.
On to `c1ccc(N2CC[C@@]3(CCCNC3)C2)nc1`, for which the result was inactive.
The same measure, in the same setting: then `c1ccc(N2CCC3(CCNCC3)CC2)cc1`, with “inactive”; and `COC(=O)N1CCC2(CCN(CC(C)C)CC2)CC1`, with “inactive”.
Take `CNC(=O)O/N=C/C(C)(C)SC`: the result was inactive.
With `c1ccc(N=Nc2ccccc2)cc1`, the compound was classed as inactive.
Take `c1cc(CN2CCC3(CCNCC3)CC2)ccn1`: the call was inactive.
In the case of `CCNC[C@H](O)c1cccc(O)c1`, the call was inactive.

System in a further experiment: not listed separately
Briefly: Cell Viability - N2a (AID 540).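 Also: cells exposed to compound for 40 h at 37 °C; nearly all actives have a fitted effect of over 45% in size.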 Conditions: N2a mouse neuroblastoma cell viability; at 92.2 µM (top of the series). In outline:
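N2a mouse neuroblastoma, 1500 cells/well, 5 hr settle; compound 40 hr, 37 °C; CellTiter-Glo 20 min RT; luminescence; Hill-fit AC50.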
`CCNc1nc(Cl)nc(NC(C)C)n1`: the activity change, negative = cytotoxicity was -4.9% (inactive).
As for `CCOCN(C(=O)CCl)c1c(C)cccc1CC`, the activity change, negative = cytotoxicity is 4.55% (inactive).
Take `ClC(Cl)=C(c1ccc(Cl)cc1)c1ccc(Cl)cc1`: the activity change, negative = cytotoxicity was -14.6% (inactive).
Regarding `O=C(O)COc1ccc(Cl)cc1Cl`, the activity change, negative = cytotoxicity is 9.64% (inactive) and 3.72% (inactive).
Still for that read-out and setting: the figure for `COC(=O)NC(=S)Nc1ccccc1NC(=S)NC(=O)OC` is -2.43% (inactive); for `C/C=C/c1ccc2c(c1)OCO2` it is -2.31% (inactive).
Regarding `COP(=S)(OC)Oc1ccc([N+](=O)[O-])cc1`, the activity change, negative = cytotoxicity was -21.2% (inactive).
Take `O=S1OCC2C(CO1)C1(Cl)C(Cl)=C(Cl)C2(Cl)C1(Cl)Cl` (stereo unspecified): the activity change, negative = cytotoxicity was -80.3% (active).
Same read-out and setting: then `C=CCc1ccc(OC)cc1`, with -8.37% (inactive); and `CNC(=O)O/N=C/C(C)(C)SC`, with -2.66% (inactive); and `c1ccc(N=Nc2ccccc2)cc1`, with 1.26% (inactive).
In the case of `CCc1cccc(CC)c1N(COC)C(=O)CCl`, the activity change, negative = cytotoxicity is -5.69% (inactive).

System in the next experiment: not listed separately
Briefly: Cell Viability - NIH 3T3 (AID 541).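 Also: cells exposed to compound for 40 hours; nearly all actives have a fitted effect of over 25% in size.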 The note with it: NIH 3T3 cell viability, qHTS; activity change, negative = cytotoxicity: at 92.2 µM (top of the series). An outline of the steps: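 qHTS format; 40 hr compound exposure, 37 °C; CellTiter-Glo luminescence (cellular ATP) read-out after 20 min at RT. Decrease in ATP = cytotoxicity; AC50 from standard Hill fit.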
On the technique in general: In qHTS, concentration-response curves come from the screen itself.
With `ClC(Cl)=C(c1ccc(Cl)cc1)c1ccc(Cl)cc1`, the activity change, negative = cytotoxicity is 7.39% (inactive) and -2.45% (inactive).
On the same count and under the same terms, the figure for `O=C(O)COc1ccc(Cl)cc1Cl` is -11.4% (inactive) and -12.3% (inactive).
On the same count and under the same terms, the figure for `COC(=O)NC(=S)Nc1ccccc1NC(=S)NC(=O)OC` is -30% (inactive); for `C/C=C/c1ccc2c(c1)OCO2` it is -3.37% (inactive).
As for `COP(=S)(OC)Oc1ccc([N+](=O)[O-])cc1`, the activity change, negative = cytotoxicity was -18.8% (inactive).
On the same count and under the same terms, then `O=S1OCC2C(CO1)C1(Cl)C(Cl)=C(Cl)C2(Cl)C1(Cl)Cl` (stereo unspecified), with -20.5% (inactive); and `C=CCc1ccc(OC)cc1`, with 3.06% (inactive).
As to `CCc1cccc(CC)c1N(COC)C(=O)CCl`, the activity change, negative = cytotoxicity is -147% (active).

System in the next experiment: not listed separately
Briefly: Cell Viability - HUV-EC-C (AID 542).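 Also: cells exposed to compound for 40 hours; nearly all actives have a fitted effect of over 35% in size.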 Also: potency is read from the fitted curve at half-maximal effect. The note with it: HUV-EC-C endothelial cell viability, qHTS; series mostly up to 92.2 µM. An outline of the steps:
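Luminescent ATP read-out (CellTiter-Glo, 20 min room temperature) after 40 hr compound treatment of HUV-EC-C cells at 37 °C. Concentration-response data fitted with the standard Hill equation to give AC50; tamoxifen and doxorubicin served as positive controls.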
Consider `CCNc1nc(Cl)nc(NC(C)C)n1`, for which the Potency result is “inactive”.
`ClC1=C(Cl)C2(Cl)C3C4CC(C5OC45)C3C1(Cl)C2(Cl)Cl` (stereo unspecified): the Potency result is “inactive”.
For the compound `CCOCN(C(=O)CCl)c1c(C)cccc1CC`, the Potency was 25.1 µM (active).
With `ClC(Cl)=C(c1ccc(Cl)cc1)c1ccc(Cl)cc1`, the Potency result was “inactive”.
Turning to `ClC1=C(Cl)C2(Cl)C3C4C=CC(C4)C3C1(Cl)C2(Cl)Cl` (stereo unspecified), the Potency entry was “inactive”.
For the compound `O=C(O)COc1ccc(Cl)cc1Cl`, the Potency entry was “inactive”.
As for `COC(=O)NC(=S)Nc1ccccc1NC(=S)NC(=O)OC`, the Potency result is “inactive”.
Regarding `C/C=C/c1ccc2c(c1)OCO2`, the Potency result is “inactive”.
For `COP(=S)(OC)Oc1ccc([N+](=O)[O-])cc1`, the Potency result was “inactive”.
Still for that read-out and setting: the entry for `O=S1OCC2C(CO1)C1(Cl)C(Cl)=C(Cl)C2(Cl)C1(Cl)Cl` (stereo unspecified) is “inactive”.
Regarding `C=CCc1ccc(OC)cc1`, the Potency entry was “inactive”.
Regarding `ClC1=C(Cl)C2(Cl)C3C(Cl)C=CC3C1(Cl)C2(Cl)Cl` (stereo unspecified), the Potency result is “inactive”.
With `CNC(=O)O/N=C/C(C)(C)SC`, the Potency entry was “inactive”.
For `c1ccc(N=Nc2ccccc2)cc1`, the Potency entry is “inactive”.
Take `CCc1cccc(CC)c1N(COC)C(=O)CCl`: the Potency was 50.1 µM (active).
